Screening results deposited in PubChem BioAssay by several laboratories.
PHOSPHO1 block – PHOSPHO1 (human) inhibition. Q8TCT1. AID 1565. recombinant PHOSPHO1, absorbance phosphatase assay. hit rate 1.1% among 290,000. inhibition, % at 13.3 µM; in the data active means inhibition above about 60%
Target sequence (Q8TCT1 whole entry, looked up): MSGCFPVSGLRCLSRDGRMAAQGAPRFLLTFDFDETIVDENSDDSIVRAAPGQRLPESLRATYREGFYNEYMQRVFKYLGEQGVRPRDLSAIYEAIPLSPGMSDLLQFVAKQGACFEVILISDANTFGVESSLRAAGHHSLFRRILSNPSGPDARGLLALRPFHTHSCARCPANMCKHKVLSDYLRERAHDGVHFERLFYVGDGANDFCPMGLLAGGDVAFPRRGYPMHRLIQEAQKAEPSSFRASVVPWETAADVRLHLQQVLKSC
Rpn11 inh – inhibitors of human proteasome Rpn11; human 26S proteasome, Ub4-pepOG fluorescence polarization; 20S core pre-blocked with epoxomicin; inhibition, % at 20 µM; hit rate 0.59% among 360,000; AID 588493;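 active means inhibition at 20 µM, scaled to each plate's controls, above about 33%, limit read from the data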
Target sequence (O00487 whole entry, looked up): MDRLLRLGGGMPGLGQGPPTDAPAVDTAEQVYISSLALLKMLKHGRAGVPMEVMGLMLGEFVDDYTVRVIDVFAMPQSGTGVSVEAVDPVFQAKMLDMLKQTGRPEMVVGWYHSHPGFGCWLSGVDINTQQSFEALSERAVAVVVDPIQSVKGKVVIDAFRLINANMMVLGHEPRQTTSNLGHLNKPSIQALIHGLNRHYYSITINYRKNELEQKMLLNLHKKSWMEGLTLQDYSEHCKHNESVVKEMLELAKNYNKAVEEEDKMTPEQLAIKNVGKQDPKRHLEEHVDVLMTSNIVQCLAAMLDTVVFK
TPT1 inh – blocks Candida albicans tRNA 2'-phosphotransferase; recombinant caTPT1, FP RNA substrate dephosphorylation; inhibition, % at 5 µM; AID 1962; hit rate 0.81% among 300,000;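 active means inhibition above the mean of all tested compounds plus 3 SD, set per screening campaign, cut at about 24% in these data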
NRP1-CendR mod – NRP-1/CendR interaction modulation; FAM-RPARPAR peptide binding to NRP-1, fluorescence polarization; inhibition, % at 25 µM; hit rate 0.85% among 360,000; O14786;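 active means inhibition or corrected inhibition above about 18%, plus a signal ratio from 0.5 to 1.5, limit read from the data, passing the limit was not always enough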
CTSL1 counter – counter-screen for PFM18AAP inhibitors: inhibitors of F. hepatica cathepsin L1 | recombinant F. hepatica cathepsin L1, Z-Leu-Arg-MCA fluorescence | inhibition, % at 5.96 µM | hit rate 0.49% among 300,000;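 active means inhibition above the mean of all tested compounds plus 3 SD, set per screening campaign, cut at about 17% in these data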
HNF4A DNA FP – change in binding of human HNF4 alpha to DNA; HNF4a-FITC DNA binding, fluorescence polarization, 1 h; activity change, % at 10 µM; P41235; hit rate 0.3% among 360,000; in the data active means activity change above about 30%, passing the limit was not always enough
Each line names hits and unclear results; the compound was inactive in the other large screens. Shown are actives, neighbours in structure and some others; about 3.3% of the full set was active somewhere.

COc1ccc(C2NC(=S)NC3=C2N2CCC3CC2)cc1 (centres undefined)	none
COc1ccc2nc(N3CCCCC3)c(/C=C3\SC(=S)NC3=O)cc2c1	Rpn11 inh 71
O=C(C1CCN(S(=O)(=O)c2cccc3nsnc23)CC1)N1CCCc2ccccc21	PHOSPHO1 block 60.5
O=C1NC(=S)S/C1=C\c1ccc(SCc2ccco2)o1	PHOSPHO1 block 80, Rpn11 inh 182, TPT1 inh 90
Cc1[nH]c2ccc(F)cc2c(=O)c1SC(F)(F)C(F)C(F)(F)F (centres undefined)	PHOSPHO1 block 88
CSCCC(NS(=O)(=O)c1ccc2c(c1)oc(=O)n2C)C(=O)NCc1cccs1 (centres undefined)	none
CCCCC[C@@H](C)N1C[C@H](COCc2ccccc2)Oc2cc(N3CCC[C@@H]3CO)ccc2S1(=O)=O	none (no result: PHOSPHO1 block, Rpn11 inh, TPT1 inh, CTSL1 counter)
CCC1CCC(C(=O)NC(CCSC)C(=O)NCCN(CC(C)C)CC(C)C)CC1 (centres undefined)	CTSL1 counter 30.9
Oc1ccc(NCc2ccc(OCc3ccccc3)cc2)cc1	none (no result: TPT1 inh, CTSL1 counter)
Cc1nc(C)c(C(=O)O)c(-c2cccs2)c1C(=O)O	none
N#CCSc1ccccc1NC(=O)COC(=O)Cc1c[nH]c2ccccc12	none (no result: PHOSPHO1 block, TPT1 inh, CTSL1 counter)
CCNC(=O)/C(C#N)=C/c1c(N2CCCCCC2)nc2ccccn2c1=O	none
COc1ccc([C@H]2Cc3cccc(O)c3C(=O)O2)cc1O	NRP1-CendR mod 31 (no result: PHOSPHO1 block, TPT1 inh, CTSL1 counter)
COc1ccc(/C=C2\SC(=S)N(CCC(=O)Nc3ccc(C(=O)O)cc3)C2=O)cc1OC	none
CCc1ccc(/C=N/N2CCN(c3ccccn3)CC2)cc1	HNF4A DNA FP 61
CCCCC/C=C\C[C@H](O)/C=C/c1cccc(C[C@H](O)CCCCO)n1	CTSL1 counter 41
CCCc1cc2c(cc1NC(=O)c1ccccc1C)OCO2	none
O=C(Nc1nc2ccccc2[nH]1)c1ccc(S(=O)(=O)N2CCOCC2)cc1	none
CCCc1nnc(NS(=O)(=O)c2ccc(C)cc2)o1	none (no result: PHOSPHO1 block, TPT1 inh, CTSL1 counter)
CC(C)(O)[C@@H]1CC(=O)[C@]2(C)[C@H](CC[C@@]3(C)[C@H](c4ccoc4)OC(=O)[C@H]4O[C@]432)[C@@]1(C)/C=C\C(=O)O	NRP1-CendR mod 26.5 (no result: PHOSPHO1 block, TPT1 inh, CTSL1 counter)
CCn1c(CSc2nc3ccccc3s2)nnc1SCC(=O)c1ccc(Cl)cc1	PHOSPHO1 block 73.4
CC(CCc1ccccc1)NC(=O)COC(=O)C1CCC(C(C)(C)C)CC1 (centres undefined)	NRP1-CendR mod 32
O=C1CCN(CCc2ccccc2)CCN1CCSc1ccc(Br)cc1	NRP1-CendR mod 23
Cc1cc(NC(=O)CCC(=O)N(c2ccccc2)C(C(=O)NC2CCCC2)c2cccs2)no1 (centres undefined)	NRP1-CendR mod 20
Cc1ccc(C)c(Cc2c(C)nc(C)[nH]c2=O)c1	none
COCC(C)N1CCC(n2nccc2NC(=O)CCOc2ccccc2)CC1 (centres undefined)	none
CCOCCCNC(=O)C(c1ccc(C)cc1)N(Cc1cccs1)C(=O)c1ccccc1O (centres undefined)	NRP1-CendR mod 29
C=CCn1c(SCC(=O)Nc2cc(C)on2)nnc1-c1ccncc1	none (no result: PHOSPHO1 block, TPT1 inh, CTSL1 counter)
CC(C)(C)c1ccc(-c2nc(O)c(CC(=O)O)s2)cc1	none (no result: Rpn11 inh, NRP1-CendR mod, HNF4A DNA FP)
Cc1occc(=O)c1OC(=O)Nc1ccc(Cl)c(Cl)c1	Rpn11 inh 42
COc1ccccc1Nc1nc(-c2cccs2)cs1	none
C=CCn1c(C)nnc1SCC(=O)N1CCN(S(=O)(=O)c2ccccc2)CC1	none
CC(On1nnc2ccccc21)C(=O)N1CCN(Cc2ccccc2)CC1 (centres undefined)	PHOSPHO1 block 80.3
O=C1NC(=S)S/C1=C/c1ccc(OC(=O)c2ccco2)cc1	HNF4A DNA FP 43.9 (not shown: Rpn11 inh)
CCOCCc1nnc(NC(=O)CCc2ccccc2)s1	none
Nc1cc(S(=O)(=O)O)cc([N+](=O)[O-])c1O	NRP1-CendR mod 27.9
COc1cnc(-c2ccccc2)nc1Oc1ccc(Cl)cc1C	CTSL1 counter 18.6
COC(=O)C1=C(C(=O)OC)[C@@H]2N(C)c3ccc(OC)cc3[C@@]23C[C@@H](C(=O)OC)N(C(=O)CC(C)C)C3=N1	NRP1-CendR mod 26 (no result: PHOSPHO1 block)
O=C1C(NS(=O)(=O)c2cccs2)=C(N2CCN(c3ccccc3)CC2)C(=O)c2ccccc21	PHOSPHO1 block 76
CC(=O)Nc1ccccc1NS(=O)(=O)c1cccc([N+](=O)[O-])c1	CTSL1 counter 19
CC1CCCC(C)N1C(=O)Cn1cc(C#N)c2ccccc21 (centres undefined)	none
O=C(COC(=O)c1ccc(Sc2ccccc2)c([N+](=O)[O-])c1)NC1CCCc2ccccc21 (centres undefined)	none
COC1(OC)C(/C=C/c2ccc(Cl)cc2)C(C#N)(C#N)C1(OC)OC (centres undefined)	none
COc1cc(-c2nnn(CC(=O)N3CCOCC3)n2)cc(OC)c1OC	CTSL1 counter 30
CCOc1cc(/C=C2/SC(=S)NC2=O)ccc1OC(=O)c1ccco1	none
CCOC(=O)N1CCN(C(=O)c2cc(COc3ccc(OC)cc3Cl)on2)CC1	NRP1-CendR mod 25.4
O=C(N[C@@H](Cc1ccccc1)C(=O)CCl)OCc1ccccc1	CTSL1 counter 69 (no result: PHOSPHO1 block)
Cc1ccc(S(=O)(=O)CNC(=O)c2ccccc2)cc1	CTSL1 counter 36
CN1CCN(C(=S)c2ccc(N(C)C)cc2)CC1	none
COc1ccc(CN(C)C(=O)CCCNC(=O)c2ccc(Cl)cc2)cc1	none
CCN(CC)S(=O)(=O)c1ccc(OC)c(NC(=O)c2cccs2)c1	NRP1-CendR mod 25
O=C(O)CCC(=O)Nc1cccc(C(=O)Nc2ccc(Br)cc2)c1	HNF4A DNA FP 80
Cc1ccc(C2CC(c3ccco3)n3ncnc3N2)cc1 (centres undefined)	none
CC1(C(=O)NS(=O)(=O)Cc2cccc(Cl)c2)CCN1C(=O)CCc1cccs1 (centres undefined)	none (no result: PHOSPHO1 block, TPT1 inh, CTSL1 counter)
Cc1ccc2c(c1)C(c1ccncc1)=NNC(c1ccc(F)cc1)=N2	NRP1-CendR mod 36
O=C(CSc1n[nH]c(=O)n1C1CC1)Nc1ccc(Cl)cc1Cl	none (no result: PHOSPHO1 block, TPT1 inh, CTSL1 counter)
CCn1c(=O)n(Cc2ccco2)c(=N)c2c3c(sc21)COC(C)(C)C3	PHOSPHO1 block 63.3
CN(CCNC(=O)c1cccc(N2CCCC2=O)c1)Cc1ccccc1	NRP1-CendR mod 18
O=C(Cn1cc([N+](=O)[O-])cn1)N1CCc2ccccc2C1	PHOSPHO1 block 61.0
CC(C)(C)OC(=O)N[C@@H](Cc1ccccc1)c1nnc(S(=O)(=O)Cc2cccc(F)c2)o1	CTSL1 counter 31.5 (no result: Rpn11 inh, NRP1-CendR mod, HNF4A DNA FP)
Cc1ccc2cc(C#N)c(SCC(=O)N3CCCc4ccccc43)nc2c1C	NRP1-CendR mod 24
CC(=O)c1c(C)[nH]c(C(=O)OCC(=O)c2ccc3c(c2)NC(=O)CO3)c1C	none (no result: PHOSPHO1 block, TPT1 inh, CTSL1 counter)
Cc1cc(=O)[nH]c(SCc2nnnn2-c2ccc(Cl)cc2)n1	none
CCCCN(C(=O)C(C)(C)Oc1ccc(Cl)cc1)c1c(N)n(CCC)c(=O)[nH]c1=O	none (no result: PHOSPHO1 block, TPT1 inh, CTSL1 counter)
CCN(CC)c1ccc(NC(=O)Cn2cc3c(n2)CCC(C)C3)c(C)c1 (centres undefined)	PHOSPHO1 block 82.6
